Hits are enriched below; roughly 8.6% of the tested compounds scored in any of these assays.
Lassa entry – qHTS for Inhibitors of binding or entry into cells for Lassa Virus | AID 720533, 2013 | hit rate 4.1% among 18,000 | Potency, µM (titrated, usually from 49.2 µM), most hits filed as inhibitors | Lassa virus pseudotyped entry inhibition, cell-based qHTS
MARV entry inh – qHTS for Inhibitors of binding or entry into cells for Marburg Virus | Marburg virus pseudotype entry/binding inhibition, cell-based | Potency, µM (highest dose often 49.2 µM), usual class: inhibitors | hit rate 6.5% among 18,000 | AID 720532, 2013
A number is an active result; 0 = inactive; ? = inconclusive; - = no result given; ! = a repeat was not active; [ ] = another dose, or the depositor's remark. The call rests on the fitted dose curve; tested in HEK293 cells.

SMILES | Lassa entry | MARV entry inh
COc1ccc(CNc2cc(-c3ccccc3CN(C)C)ncn2)c(OC)c1 | 0 | 10µM
C=CCCC1(CCC)C(=O)C(=C(O)c2ccccc2)C(=O)C(CCC)=C1OC (centres undefined) | 0[8.59 µM] | 0[8.59 µM]
CNC(=O)c1cc(Oc2ccc(NC(=O)Nc3ccc(Cl)c(C(F)(F)F)c3)cc2)ccn1 | 7.9µM | 13µM
c1csc(C2(N3CCCCC3)CCCCC2)c1 | 0 | 0
O=C(OCc1cn([C@H]2C[C@H](c3ccc(Cl)cc3)N(Cc3cccs3)C[C@H]2O)nn1)c1ccccc1 | 0 | ?
CN(C)CC/C=C1/c2ccccc2Sc2ccc(Cl)cc21 | ? | 17.8µM
C=C(C)C1CC23C(=O)[C@]4(C(=O)c5ccccc5)C[C@@]5(C)CCC(CC2C1(C)C)(C4=O)[C@@]35OC (some centres undefined) | 0[8.59 µM] | 0[8.59 µM]
OC[C@H]1O[C@H](C#Cc2ccc(F)cc2F)C=C[C@H]1O | 0[8.59 µM] | ?
COCCN1C(=O)C2=C(C1=O)C1N(C)c3ccccc3[C@@]13C[C@@H](CO)N=C3N2 (some centres undefined) | 0[8.59 µM] | 0[8.59 µM]
CC(CN1c2ccccc2Sc2ccccc21)N(C)C (centres undefined) | 32µM! | 13µM
C=CCCCC=C(C)[C@H](OCc1ccc(OC)cc1)[C@H](CCC=C(C)C(N)=O)OC | 0[8.59 µM] | 0[8.59 µM]
O=S1(=O)CCSCCN1Cc1ccc(Br)cc1 | 0 | 0
COc1ccc2c(c1OC)C(Cc1ccccc1)N1CCc3cc4c(cc3C1=C2)OCO4 (centres undefined) | 25µM | ?
CC(CCN1CCCc2nc(C)c(C)cc21)=NO[C@H](C)c1cn([C@@H]2COC[C@@H]2O)nn1 | - | 0[8.59 µM]
O=C(OCc1cn([C@H]2C[C@H](c3ccccc3)N(C(=O)C3CCCCC3)C[C@H]2O)nn1)c1ccccc1 | 0 | 0
COc1ccc(CCN(C)CCc2ccc(OC)c(OC)c2)cc1OC | 0 | 0
CC#C[C@H](C)[C@@H](OCOC)[C@H](C[C@H](C)Cc1cc(Br)cc(OCc2ccccc2)c1OC)OC | 0[8.59 µM] | 0[8.59 µM]
C[C@@H]1CCC2[C@@H](C)[C@@H](O)O[C@@H]3O[C@@]4(C)CC[C@@H]1[C@@]23OO4 (some centres undefined) | 0.631µM | 1.26µM
Cn1cnc2c(NCc3ccccc3)nc(NCCO)nc21 | 0 | 0
O=S(=O)(c1cccc2c(Cl)cccc12)N1CCCNCC1 | ? | 8.9µM
C=C1CC[C@H](O)CC1=C/C=C1\CCC[C@]2(C)[C@@H]([C@H](C)CCCC(C)(C)O)CC[C@@H]12 | 13µM | 0
CC(=O)[C@@]12C3[C@@H](CCN3C(=O)N[C@H]1c1ccccc1)[C@H]2c1ccccc1 (some centres undefined) | 0[8.59 µM] | 0[8.59 µM]
CN(CCOc1ccc(NS(C)(=O)=O)cc1)CCc1ccc(NS(C)(=O)=O)cc1 | 0 | 0
C[C@@H]1CNCCN1S(=O)(=O)c1cccc2cnccc12 | 0 | 0
C=CCCOP1(=O)O[C@H](C=C)C[C@H](C=C)O1 (some centres undefined) | 0 | 0
SMILES | Lassa entry | MARV entry inh
CC(=O)OC1CC2C(C)(C)C(O)CC(O)[C@@]2(C)C2CC[C@@]3(C)C(=CC(=O)OC3c3ccoc3)[C@]12C (some centres undefined) | 0 | 0
COc1ccc([C@]23Cc4ccccc4[C@H](O2)c2c(cc(-c4ccccc4)oc2=O)O3)cc1 | 0[8.59 µM] | 0[8.59 µM]
Nc1nc(-c2ccccn2)c(-c2ccc3ncccc3n2)s1 | 0 | 0
C=CCOC(=O)N[C@H](c1ccc(-c2ccccc2)cc1)[C@H](C)C=CCC(=O)OC | - | 0[8.59 µM]
COC(=O)C1=C(C)NC(C)=C(C(=O)NCCCN2CCC(c3ccccc3)(c3ccccc3)CC2)C1c1ccc([N+](=O)[O-])cc1 (centres undefined) | ? | 3.2µM
COC(=O)c1cc(C(=O)OC)n2c(C)cc3ccccc3c12 | 0[8.59 µM] | 0[8.59 µM]
C#C[C@]1(OC(C)=O)CC[C@H]2[C@@H]3CCC4=C/C(=N/O)CC[C@@H]4[C@H]3CC[C@@]21CC | 28µM | 0
O=C1NCN(c2ccccc2)C12CCN(CCCC(c1ccc(F)cc1)c1ccc(F)cc1)CC2 | ? | 1.41µM
COc1ccc(-c2nc3c(c4c2C[C@H](c2ccccc2)OC4)CN(C(=O)N[C@@H](C)C(=O)OC(C)C)CC3)c(C)c1 | 0[8.59 µM] | ?
C[C@H]1COc2cccc(F)c2S(=O)(=O)N1 | 0 | 0
Cc1ccc(C(=O)OC[C@H]2O[C@H](Cl)C[C@H]2OC(=O)c2ccc(C)cc2)cc1 | 0[8.59 µM] | 0[8.59 µM]
COc1cc(-c2ccc(C(F)(F)F)cn2)cc2c1OCCN(S(=O)(=O)C[C@]13CC[C@H](CC1=O)C3(C)C)C2 | 13µM | ?
CC(C)(C)c1nc(-c2ccccc2)oc1Nc1ccc2ccccc2c1 | 0[8.59 µM] | 0[8.59 µM]
C[C@@H]1C=CCCO[C@]12C(=O)Nc1ccc(O)cc12 | 0[8.59 µM] | 0[8.59 µM]
CCCCc1c(O)n(-c2ccccc2)[nH]c1=O | 10µM | 0
Nc1ncnc2nc[nH]c12 | 0 | 0
CC[N+](CC)(CC)CCOc1cccc(OCC[N+](CC)(CC)CC)c1OCC[N+](CC)(CC)CC | 0 | 0
COc1ccc([C@H]2O[C@@H](c3ccc(OC)c(OC)c3)[C@H](C)[C@@H]2C)cc1OC | 0 | 0
CC(C)NC[C@H](O)COc1cccc2ccccc12 | 0 | 16µM!
CCc1ccccc1OC[C@@H](O)CN[C@H]1CCCc2ccccc21 | 28.2µM | 8.91µM
OCc1cc(C(O)CNCCCCCCOCCCCc2ccccc2)ccc1O (centres undefined) | ? | 16µM
C[C@H](NCCC(c1ccccc1)c1ccccc1)c1ccccc1 | ? | 10µM
C[C@@H]1[C@@H](c2ccccc2)Oc2c(Cl)cccc2S(=O)(=O)N1Cc1cccc(Cl)c1 | 0 | 0
CCCCCCCCNS(=O)(=O)CCNCc1ccccc1 | 0 | 0
O=S(=O)(N[C@@H](CO)Cc1ccccc1)c1cc(Cl)ccc1F | 0 | 0
SMILES | Lassa entry | MARV entry inh
C[C@@H]1N[S+](=O)([O-])c2cc(Cl)ccc2O[C@H]1c1ccccc1 | 0 | 0
C[C@@H]1CC2=CCCC2[C@]2(O1)C(=O)N(Cc1ccc(F)cc1)c1cccc(Br)c12 (some centres undefined) | 0[8.59 µM] | 0[8.59 µM]
CC(C)(C)NCC(O)CSc1nc(-c2ccc(C(N)=O)s2)cs1 (centres undefined) | 0 | 0
CCOC(=O)N1CCC(=C2c3ccc(Cl)cc3CCc3cccnc32)CC1 | 32µM! | 0
O=C(CCC1CCN(Cc2ccccc2)CC1)c1ccc2c(c1)NCCCC2 | ? | 14.1µM
C=CCCN1C=C(C(=O)OCC)C(c2ccccc2)NC1=O (centres undefined) | 0[8.59 µM] | ?
CC(C)C[C@@H](NC(=O)[C@@H](O)[C@H](N)Cc1ccccc1)C(=O)O | 0 | 0
C=CC[C@]1(C(=O)OC)C=C[C@H](C)[C@@H](c2ccccc2)N1C(=O)C(F)(F)F | 0[8.59 µM] | 0[8.59 µM]
CCCC1COC(Cn2cncn2)(c2ccc(Cl)cc2Cl)O1 (centres undefined) | 13µM | 11µM
COC(=O)c1ccc(CN2C(=O)[C@@]3(CC(C)=CC[C@@H](C)O3)c3ccccc32)cc1 | 0[8.59 µM] | 0[8.59 µM]
COC(=O)N[C@H](C(C(=O)OC)=C(C)NCc1ccccc1)c1cccs1 | - | 0[8.59 µM]
COc1ccc(OC[C@@H]2CC3[C@@H](CC[C@@H](C)[C@H]3c3ccc(Br)cc3)C(=O)O2)cc1 (some centres undefined) | 0[8.59 µM] | 0[8.59 µM]
C#CCOCC#CC[C@@]1(C(=O)OC)C=C[C@@H](C)[C@H](c2ccccc2Br)N1C(=O)C(F)(F)F | - | 0[8.59 µM]
C=NCc1cc2c(OC[C@@H](O)CNC(C)(C)C)cccc2[nH]1 | 0 | ?

Bioassay records: PubChem, National Center for Advancing Translational Sciences (NCATS)
